Measurements as given in PubChem BioAssay AID743313 (Broad Institute, 2014).
A number with no mark means an inactive call. The source made the active and inactive calls.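 How the source made its calls: active means cell killing with a fitted half-maximal concentration no more than twice the top valid dose used; inconclusive means flat curve with a moderate signal drop, or poor fit; inactive means the rest.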

Assay: loss of HepG2 viability via ATP – cell-based, plate reader, dry powder, set 7, cytotoxicity control, dose response (AID 743313)
Details: ATP luminescence (CellTiter-Glo), 72 h; series mostly up to 26 µM; activity change, negative = cytotoxicity: at the top concentration

| Compound | activity change, negative = cytotoxicity [%] | outcome |
| --- | --- | --- |
| S=c1[nH]c2ccccc2n1CCOc1ccc(Cl)cc1 | -18.1 | – |
| Fc1ccc(OCCn2c(=S)[nH]c3ccccc32)cc1 | -11.5 | – |
| S=c1[nH]c2cccc(Cl)c2n1CCOc1ccccc1 | – | inactive |
| S=c1[nH]c2ccccc2n1CCOc1ccccc1Cl | -11.6 | – |
| Cc1ccc(C(C)C)c(OCCn2c(=S)[nH]c3cccc(C)c32)c1 | -14.8 | – |
| Cc1ccc(C(C)C)c(OCCn2c(=S)[nH]c3cccc(Cl)c32)c1 | -14.8 | – |
| Cc1ccc(C(C)C)c(OCCn2c(=S)[nH]c3cc(F)ccc32)c1 | -22.7 | – |
| Cc1cccc2[nH]c(=S)n(CCOc3ccccc3)c12 | -4.27 | – |
| Cc1ccc(OCCn2c(C)nc3ccccc32)cc1 | -16.1 | – |
| COCc1nc2ccccc2n1CCOc1ccc(C(C)(C)C)cc1 | -11.4 | – |
| CSc1nc2ccccc2n1CCOc1cc(C)ccc1C(C)C | -10.2 | – |
| Cc1ccc(C(C)C)c(OCCn2c(=S)[nH]c3c(Cl)cccc32)c1 | -12.2 | – |
| CC(C)(C)c1ccc(OCCn2c(=S)[nH]c3ccccc32)cc1 | -18.1 | – |
| Cc1cccc(OCCn2c(=S)[nH]c3ccccc32)c1 | -3.15 | – |
| Fc1cccc(OCCn2c(=S)[nH]c3ccccc32)c1 | -8.16 | – |
| O=c1[nH]c2ccccc2n1CCOc1ccccc1 | -5.21 | – |
| CC(C)c1ccccc1OCCn1c(=S)[nH]c2ccccc21 | -18.4 | – |
| CC(C)(C)c1ccc(OCCn2cnc3ccccc32)cc1 | -14.3 | – |
| Cc1ccc(C(C)C)c(OCCn2c(=S)[nH]c3ccccc32)c1 | – | inactive |
| Cc1ccc(OCCn2c(=S)[nH]c3ccccc32)c(C)c1 | -11.8 | – |
| COc1cccc(OCCn2c(=S)[nH]c3ccccc32)c1 | -0.915 | – |
| COc1ccc(OCCn2c(=S)[nH]c3ccccc32)cc1 | -3.91 | – |
| Cc1ccc(OCCn2c(=S)[nH]c3ccccc32)cc1 | -6.11 | – |
| Cc1ccc(C)c(OCCn2c(=S)[nH]c3ccccc32)c1 | -18.1 | – |
| Cc1cccc(OCCn2c(=S)[nH]c3ccccc32)c1C | -6.93 | – |
| CCOc1ccc(OCCn2c(=S)[nH]c3ccccc32)cc1 | -11.2 | – |
| c1ccc(OCCn2cnc3ccccc32)cc1 | -12.9 | – |
